# Experimental data from article PMC7862700, “An all-to-all approach to the identification of sequence-specific readers for epigenetic DNA modifications on cytosine”.
# Experiments:
# Assay in all cases: DAPPL (digital affinity profiling via proximity ligation, sequencing); 10 mM Tris-HCl pH 7.5, 50 mM NaCl, 1 mM DTT, 4% glycerol, room temperature, 30 min; GST-TFs on glutathione beads, 16-mer random dsDNA library, 0.1% formaldehyde crosslink after washing; high values mean tight binding
# FLI1 = target: T1, FLI1 (Homo sapiens, UniProt Q01543 1-452); settings: protein: recombinant; tags: N-terminal GST; dsDNA, one strand shown
# T1 sequence: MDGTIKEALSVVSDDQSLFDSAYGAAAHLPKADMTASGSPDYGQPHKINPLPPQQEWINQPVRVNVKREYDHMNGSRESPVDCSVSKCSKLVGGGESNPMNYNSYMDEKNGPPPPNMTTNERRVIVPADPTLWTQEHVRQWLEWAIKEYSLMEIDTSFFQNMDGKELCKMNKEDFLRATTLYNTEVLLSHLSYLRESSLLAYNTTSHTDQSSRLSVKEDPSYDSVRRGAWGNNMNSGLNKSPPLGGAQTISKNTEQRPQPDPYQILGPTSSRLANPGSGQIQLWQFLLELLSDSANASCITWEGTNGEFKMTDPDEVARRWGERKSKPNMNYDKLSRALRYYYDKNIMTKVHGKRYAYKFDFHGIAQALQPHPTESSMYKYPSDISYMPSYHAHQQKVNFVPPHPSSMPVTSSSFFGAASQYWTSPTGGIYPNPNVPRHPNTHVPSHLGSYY
# How it was run: (§1)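 A tag-only sample was pooled with DNA-barcoded human transcription factors that had been expressed in yeast as GST fusions and captured on glutathione beads. The pools were incubated for 30 min at room temperature with 200 nmole of a random double-stranded 16-mer DNA library in Tris/NaCl/DTT/glycerol buffer, then washed, crosslinked with 0.1% formaldehyde, proximity-ligated (BsaI/T4 ligase, 1 h, 37 °C), PCR-amplified and sequenced on an Illumina NextSeq500. Binding signal is each hexamer's read frequency for a factor divided by its frequency for the tag-only sample.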
# ELK1 = target: T2, ELK1 (Homo sapiens, UniProt P19419 1-428); settings: protein: recombinant; tags: N-terminal GST; dsDNA, one strand shown
# T2 sequence: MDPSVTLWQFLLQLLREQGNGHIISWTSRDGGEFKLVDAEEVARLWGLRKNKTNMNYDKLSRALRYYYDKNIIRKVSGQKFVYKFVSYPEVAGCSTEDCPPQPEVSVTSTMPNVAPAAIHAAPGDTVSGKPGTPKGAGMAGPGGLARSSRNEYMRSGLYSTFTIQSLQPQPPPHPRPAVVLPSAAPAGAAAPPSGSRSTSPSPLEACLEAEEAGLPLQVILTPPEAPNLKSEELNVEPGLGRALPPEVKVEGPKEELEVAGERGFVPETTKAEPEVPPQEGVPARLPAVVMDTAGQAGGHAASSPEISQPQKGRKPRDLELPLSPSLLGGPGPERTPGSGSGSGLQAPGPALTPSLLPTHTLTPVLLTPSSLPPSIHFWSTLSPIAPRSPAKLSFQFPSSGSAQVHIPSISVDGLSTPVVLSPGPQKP
# How it was run: as §1
# GABPA = target: T3, GABPA (Homo sapiens, UniProt Q06546 1-454); settings: protein: recombinant; tags: N-terminal GST; dsDNA, one strand shown
# T3 sequence: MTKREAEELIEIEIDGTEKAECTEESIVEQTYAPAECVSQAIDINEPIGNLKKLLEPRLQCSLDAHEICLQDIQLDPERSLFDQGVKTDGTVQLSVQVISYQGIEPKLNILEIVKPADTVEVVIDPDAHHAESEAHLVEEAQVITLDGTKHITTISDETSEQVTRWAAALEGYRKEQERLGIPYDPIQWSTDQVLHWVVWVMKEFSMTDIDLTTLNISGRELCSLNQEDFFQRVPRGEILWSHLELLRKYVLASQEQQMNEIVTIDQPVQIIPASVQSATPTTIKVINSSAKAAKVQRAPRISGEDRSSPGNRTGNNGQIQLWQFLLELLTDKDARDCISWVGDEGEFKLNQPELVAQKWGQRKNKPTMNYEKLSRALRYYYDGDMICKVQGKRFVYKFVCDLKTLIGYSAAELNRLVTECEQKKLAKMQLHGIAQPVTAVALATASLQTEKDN
# How it was run: as §1
# ERG = target: T4, ERG (Homo sapiens, UniProt P11308 1-479); settings: protein: recombinant; tags: N-terminal GST; dsDNA, one strand shown
# T4 sequence: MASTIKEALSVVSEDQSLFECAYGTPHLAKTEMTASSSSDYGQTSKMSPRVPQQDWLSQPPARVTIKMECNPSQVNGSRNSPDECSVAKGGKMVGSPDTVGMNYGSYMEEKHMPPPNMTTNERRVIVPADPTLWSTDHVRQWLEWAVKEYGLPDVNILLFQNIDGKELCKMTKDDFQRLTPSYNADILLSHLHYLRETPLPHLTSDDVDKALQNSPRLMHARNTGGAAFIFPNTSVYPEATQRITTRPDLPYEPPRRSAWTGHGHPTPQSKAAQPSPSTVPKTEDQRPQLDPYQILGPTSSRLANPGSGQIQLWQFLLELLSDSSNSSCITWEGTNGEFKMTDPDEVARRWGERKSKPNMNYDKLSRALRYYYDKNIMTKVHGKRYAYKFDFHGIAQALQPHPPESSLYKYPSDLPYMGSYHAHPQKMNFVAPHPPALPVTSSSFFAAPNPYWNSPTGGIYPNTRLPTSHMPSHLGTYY
# How it was run: as §1
# ELF1 = ELF1 (Homo sapiens, UniProt P32519 1-619); settings: protein: recombinant; tags: N-terminal GST; dsDNA, one strand shown
# How it was run: as §1
# SPI1 = SPI1 (Homo sapiens, UniProt P17947 1-270); settings: protein: recombinant; tags: N-terminal GST; dsDNA, one strand shown
# How it was run: as §1
# SPIB = SPIB (Homo sapiens, UniProt Q01892 1-262); settings: protein: recombinant; tags: N-terminal GST; dsDNA, one strand shown
# How it was run: as §1
# ETV5 = ETV5 (Homo sapiens, UniProt P41161 1-510); settings: protein: recombinant; tags: N-terminal GST; dsDNA, one strand shown
# How it was run: as §1
# HSF1 = HSF1 (Homo sapiens, UniProt Q00613 1-529); settings: protein: recombinant; tags: N-terminal GST; chain copies: 3; dsDNA, one strand shown
# How it was run: as §1
# ELF4 = ELF4 (Homo sapiens, UniProt Q99607 1-663); settings: protein: recombinant; tags: N-terminal GST; dsDNA, one strand shown
# How it was run: as §1
# ELK4 = target: T5, ELK4 (Homo sapiens, UniProt P28324-2 1-405); settings: protein: recombinant; tags: N-terminal GST; dsDNA, one strand shown
# T5 sequence: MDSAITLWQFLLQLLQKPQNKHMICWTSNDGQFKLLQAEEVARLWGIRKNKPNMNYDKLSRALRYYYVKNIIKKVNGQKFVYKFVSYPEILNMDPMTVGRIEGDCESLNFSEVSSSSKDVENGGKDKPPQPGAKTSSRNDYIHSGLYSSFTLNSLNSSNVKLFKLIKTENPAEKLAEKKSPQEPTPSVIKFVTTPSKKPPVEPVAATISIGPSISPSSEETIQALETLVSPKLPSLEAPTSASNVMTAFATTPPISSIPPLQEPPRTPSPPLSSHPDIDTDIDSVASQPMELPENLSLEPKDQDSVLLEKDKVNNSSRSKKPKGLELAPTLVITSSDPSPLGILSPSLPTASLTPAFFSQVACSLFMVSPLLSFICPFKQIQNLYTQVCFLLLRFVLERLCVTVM
# How it was run: as §1
# ETV2 = target: T6, ETV2 (Homo sapiens, UniProt O00321 1-342); settings: protein: recombinant; tags: N-terminal GST; dsDNA, one strand shown
# T6 sequence: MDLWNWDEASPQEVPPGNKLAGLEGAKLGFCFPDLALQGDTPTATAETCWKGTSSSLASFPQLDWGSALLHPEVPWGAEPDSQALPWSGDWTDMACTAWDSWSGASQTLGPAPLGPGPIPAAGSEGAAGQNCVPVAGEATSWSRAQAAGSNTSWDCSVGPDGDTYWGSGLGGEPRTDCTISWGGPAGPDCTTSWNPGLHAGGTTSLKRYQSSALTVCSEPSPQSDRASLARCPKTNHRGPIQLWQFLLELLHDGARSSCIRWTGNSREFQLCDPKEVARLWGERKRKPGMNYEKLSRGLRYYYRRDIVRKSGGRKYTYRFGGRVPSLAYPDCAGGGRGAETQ
# How it was run: as §1
# ELF3 = target: T7, ELF3 (Homo sapiens, UniProt P78545 1-371); settings: protein: recombinant; tags: N-terminal GST; dsDNA, one strand shown
# T7 sequence: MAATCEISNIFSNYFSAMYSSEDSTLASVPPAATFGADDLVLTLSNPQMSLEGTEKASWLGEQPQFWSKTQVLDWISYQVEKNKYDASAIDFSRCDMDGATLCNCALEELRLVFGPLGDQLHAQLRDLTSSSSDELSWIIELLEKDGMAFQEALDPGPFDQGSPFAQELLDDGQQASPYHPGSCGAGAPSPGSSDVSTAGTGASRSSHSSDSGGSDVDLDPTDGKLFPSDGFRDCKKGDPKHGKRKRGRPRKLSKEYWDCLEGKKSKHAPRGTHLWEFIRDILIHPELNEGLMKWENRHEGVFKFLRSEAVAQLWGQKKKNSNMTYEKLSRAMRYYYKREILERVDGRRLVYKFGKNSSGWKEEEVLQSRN
# How it was run: as §1
# CRX = CRX (Homo sapiens, UniProt O43186 1-299); settings: protein: recombinant; tags: N-terminal GST; dsDNA, one strand shown
# How it was run: as §1
# ETV1 = ETV1 (Homo sapiens, UniProt P50549 1-477); settings: protein: recombinant; tags: N-terminal GST; dsDNA, one strand shown
# How it was run: as §1
# EHF = target: T8, EHF (Homo sapiens, UniProt Q9NZC4 1-300); settings: protein: recombinant; tags: N-terminal GST; dsDNA, one strand shown
# T8 sequence: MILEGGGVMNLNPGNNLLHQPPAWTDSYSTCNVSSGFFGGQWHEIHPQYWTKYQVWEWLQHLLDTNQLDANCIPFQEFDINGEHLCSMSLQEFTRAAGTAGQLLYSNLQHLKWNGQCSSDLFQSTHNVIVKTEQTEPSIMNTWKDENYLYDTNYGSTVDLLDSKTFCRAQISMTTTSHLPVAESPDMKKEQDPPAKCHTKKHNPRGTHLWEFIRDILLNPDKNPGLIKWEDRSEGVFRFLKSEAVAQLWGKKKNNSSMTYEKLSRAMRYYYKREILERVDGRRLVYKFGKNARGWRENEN
# How it was run: as §1
# ELK3 = target: T9, ELK3 (Homo sapiens, UniProt P41970 1-407); settings: protein: recombinant; tags: N-terminal GST; dsDNA, one strand shown
# T9 sequence: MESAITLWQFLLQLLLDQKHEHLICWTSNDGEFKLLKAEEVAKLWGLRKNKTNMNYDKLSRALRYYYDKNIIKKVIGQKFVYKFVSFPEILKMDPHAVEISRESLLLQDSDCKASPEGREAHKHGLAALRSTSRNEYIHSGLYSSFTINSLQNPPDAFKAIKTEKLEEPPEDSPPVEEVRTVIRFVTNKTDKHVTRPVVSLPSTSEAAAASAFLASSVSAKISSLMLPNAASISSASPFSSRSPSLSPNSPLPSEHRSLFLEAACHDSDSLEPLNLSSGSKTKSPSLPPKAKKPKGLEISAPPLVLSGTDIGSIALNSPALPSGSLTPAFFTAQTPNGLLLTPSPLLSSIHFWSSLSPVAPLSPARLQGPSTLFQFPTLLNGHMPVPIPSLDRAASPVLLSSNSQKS
# How it was run: as §1
# SPIC = target: T10, SPIC (Homo sapiens, UniProt Q8N5J4 1-248); settings: protein: recombinant; tags: N-terminal GST; dsDNA, one strand shown
# T10 sequence: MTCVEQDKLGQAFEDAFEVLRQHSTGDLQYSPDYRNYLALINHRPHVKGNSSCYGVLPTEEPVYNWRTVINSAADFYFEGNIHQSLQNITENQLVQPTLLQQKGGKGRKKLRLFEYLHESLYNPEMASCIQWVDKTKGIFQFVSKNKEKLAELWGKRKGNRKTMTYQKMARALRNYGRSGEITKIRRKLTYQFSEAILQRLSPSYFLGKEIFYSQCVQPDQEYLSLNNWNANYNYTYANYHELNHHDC
# How it was run: as §1
# Chain of ELF1 (P32519 whole entry): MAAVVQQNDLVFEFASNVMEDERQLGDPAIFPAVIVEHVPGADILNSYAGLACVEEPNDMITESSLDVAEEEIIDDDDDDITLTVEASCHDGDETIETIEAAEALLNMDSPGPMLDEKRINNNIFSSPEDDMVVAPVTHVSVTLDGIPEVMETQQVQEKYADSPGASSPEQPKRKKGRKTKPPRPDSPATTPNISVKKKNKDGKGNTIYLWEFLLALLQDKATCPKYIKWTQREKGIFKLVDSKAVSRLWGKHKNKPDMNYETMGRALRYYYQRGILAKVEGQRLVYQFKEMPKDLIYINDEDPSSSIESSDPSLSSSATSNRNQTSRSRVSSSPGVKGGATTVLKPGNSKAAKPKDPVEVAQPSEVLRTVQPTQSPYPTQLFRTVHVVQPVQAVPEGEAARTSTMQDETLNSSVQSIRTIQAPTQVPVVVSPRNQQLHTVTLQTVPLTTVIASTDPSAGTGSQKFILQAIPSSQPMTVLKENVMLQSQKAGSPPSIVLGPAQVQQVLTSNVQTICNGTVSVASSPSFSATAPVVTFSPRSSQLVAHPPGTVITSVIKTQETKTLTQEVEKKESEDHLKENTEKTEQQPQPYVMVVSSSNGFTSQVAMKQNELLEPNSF
# Chain of CRX (O43186 whole entry): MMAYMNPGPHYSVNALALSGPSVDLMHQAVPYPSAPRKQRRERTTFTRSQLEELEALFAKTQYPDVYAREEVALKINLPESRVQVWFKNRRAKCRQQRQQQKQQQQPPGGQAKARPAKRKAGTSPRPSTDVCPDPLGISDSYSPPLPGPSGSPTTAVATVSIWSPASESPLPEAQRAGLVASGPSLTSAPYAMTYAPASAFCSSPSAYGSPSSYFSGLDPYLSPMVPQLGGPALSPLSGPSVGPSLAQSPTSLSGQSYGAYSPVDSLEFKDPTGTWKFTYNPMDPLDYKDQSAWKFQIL
# Chain of SPIB (Q01892 whole entry): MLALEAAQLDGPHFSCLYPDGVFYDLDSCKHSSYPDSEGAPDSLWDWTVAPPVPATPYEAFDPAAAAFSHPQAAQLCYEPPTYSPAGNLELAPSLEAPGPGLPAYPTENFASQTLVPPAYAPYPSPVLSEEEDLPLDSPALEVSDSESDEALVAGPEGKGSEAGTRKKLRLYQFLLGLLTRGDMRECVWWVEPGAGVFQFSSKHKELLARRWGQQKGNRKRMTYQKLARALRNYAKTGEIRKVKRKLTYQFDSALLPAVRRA
# Chain of ETV5 (P41161 whole entry): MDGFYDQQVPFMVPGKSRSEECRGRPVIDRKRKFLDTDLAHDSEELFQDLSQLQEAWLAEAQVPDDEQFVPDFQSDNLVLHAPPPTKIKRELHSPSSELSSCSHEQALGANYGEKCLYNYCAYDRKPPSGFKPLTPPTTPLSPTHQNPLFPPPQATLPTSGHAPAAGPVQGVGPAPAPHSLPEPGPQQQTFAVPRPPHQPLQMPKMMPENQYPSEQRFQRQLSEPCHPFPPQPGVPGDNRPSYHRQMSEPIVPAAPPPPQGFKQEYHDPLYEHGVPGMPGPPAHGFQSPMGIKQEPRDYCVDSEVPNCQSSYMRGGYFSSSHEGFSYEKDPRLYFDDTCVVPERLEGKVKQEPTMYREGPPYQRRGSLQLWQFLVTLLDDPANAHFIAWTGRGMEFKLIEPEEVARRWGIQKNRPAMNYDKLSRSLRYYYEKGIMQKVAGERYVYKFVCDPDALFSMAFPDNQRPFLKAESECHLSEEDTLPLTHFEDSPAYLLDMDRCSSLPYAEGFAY
# Chain of HSF1 (Q00613 whole entry): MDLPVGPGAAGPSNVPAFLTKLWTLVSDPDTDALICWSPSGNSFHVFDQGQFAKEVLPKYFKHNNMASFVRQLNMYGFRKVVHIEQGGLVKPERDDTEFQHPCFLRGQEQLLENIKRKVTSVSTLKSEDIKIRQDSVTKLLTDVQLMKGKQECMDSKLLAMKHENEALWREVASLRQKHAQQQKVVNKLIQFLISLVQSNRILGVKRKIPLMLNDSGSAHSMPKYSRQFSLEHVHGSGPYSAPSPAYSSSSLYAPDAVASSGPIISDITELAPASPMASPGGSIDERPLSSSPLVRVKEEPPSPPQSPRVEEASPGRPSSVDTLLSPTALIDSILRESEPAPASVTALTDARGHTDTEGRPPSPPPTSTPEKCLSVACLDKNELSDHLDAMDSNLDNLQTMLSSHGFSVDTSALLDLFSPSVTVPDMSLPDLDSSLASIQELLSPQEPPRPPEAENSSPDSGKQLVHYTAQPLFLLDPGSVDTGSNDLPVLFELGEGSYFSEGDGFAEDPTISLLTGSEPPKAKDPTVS
# Chain of ELF4 (Q99607 whole entry): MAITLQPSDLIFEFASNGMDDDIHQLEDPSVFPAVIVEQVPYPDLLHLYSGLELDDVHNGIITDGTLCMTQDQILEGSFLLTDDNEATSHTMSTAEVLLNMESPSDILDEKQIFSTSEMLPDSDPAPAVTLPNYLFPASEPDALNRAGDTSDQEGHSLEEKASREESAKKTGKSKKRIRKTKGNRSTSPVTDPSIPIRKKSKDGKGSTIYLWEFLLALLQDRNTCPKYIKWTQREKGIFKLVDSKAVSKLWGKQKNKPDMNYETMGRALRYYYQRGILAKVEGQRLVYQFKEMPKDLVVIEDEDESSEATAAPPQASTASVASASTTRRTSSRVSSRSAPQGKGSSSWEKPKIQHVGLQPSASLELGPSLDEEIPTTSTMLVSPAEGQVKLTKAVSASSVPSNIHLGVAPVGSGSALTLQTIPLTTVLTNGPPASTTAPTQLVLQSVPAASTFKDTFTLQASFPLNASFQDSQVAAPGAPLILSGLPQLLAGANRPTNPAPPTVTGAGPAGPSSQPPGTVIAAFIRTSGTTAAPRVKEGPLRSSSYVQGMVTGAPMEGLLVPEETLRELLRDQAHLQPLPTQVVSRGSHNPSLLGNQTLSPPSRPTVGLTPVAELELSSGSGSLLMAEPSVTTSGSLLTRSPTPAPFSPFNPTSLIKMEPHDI
# Chain of ETV1 (P50549 whole entry): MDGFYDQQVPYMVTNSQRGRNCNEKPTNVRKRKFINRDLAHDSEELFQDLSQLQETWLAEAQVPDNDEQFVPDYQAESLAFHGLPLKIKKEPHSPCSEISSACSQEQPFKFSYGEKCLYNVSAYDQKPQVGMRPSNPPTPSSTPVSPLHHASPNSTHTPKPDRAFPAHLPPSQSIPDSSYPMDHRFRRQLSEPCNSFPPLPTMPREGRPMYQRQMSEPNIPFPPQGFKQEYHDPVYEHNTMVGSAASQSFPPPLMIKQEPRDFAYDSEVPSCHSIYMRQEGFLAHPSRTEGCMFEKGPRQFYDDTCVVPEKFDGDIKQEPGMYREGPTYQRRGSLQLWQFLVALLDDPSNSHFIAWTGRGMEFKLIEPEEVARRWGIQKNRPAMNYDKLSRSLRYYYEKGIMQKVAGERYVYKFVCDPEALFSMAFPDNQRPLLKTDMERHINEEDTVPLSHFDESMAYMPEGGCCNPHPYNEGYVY
Sequence,binding signal (FLI1),binding signal (ELK1),binding signal (GABPA),binding signal (ERG),binding signal (ELF1),binding signal (SPI1),binding signal (SPIB),binding signal (ETV5),binding signal (HSF1),binding signal (ELF4),binding signal (ELK4),binding signal (ETV2),binding signal (ELF3),binding signal (CRX),binding signal (ETV1),binding signal (EHF),binding signal (ELK3),binding signal (SPIC)
AGGTAT,"1.06 fold enrichment (6-mer frequency, TF over GST control)","1.06 fold enrichment (6-mer frequency, TF over GST control)","1.07 fold enrichment (6-mer frequency, TF over GST control)","1.04 fold enrichment (6-mer frequency, TF over GST control)","1.04 fold enrichment (6-mer frequency, TF over GST control)","1.04 fold enrichment (6-mer frequency, TF over GST control)","1 fold enrichment (6-mer frequency, TF over GST control)","1.02 fold enrichment (6-mer frequency, TF over GST control)","1.07 fold enrichment (6-mer frequency, TF over GST control)","1.02 fold enrichment (6-mer frequency, TF over GST control)","1.03 fold enrichment (6-mer frequency, TF over GST control)","1.03 fold enrichment (6-mer frequency, TF over GST control)","1.12 fold enrichment (6-mer frequency, TF over GST control)","1.05 fold enrichment (6-mer frequency, TF over GST control)","1.02 fold enrichment (6-mer frequency, TF over GST control)",,,
TACTAG,"1.09 fold enrichment (6-mer frequency, TF over GST control)","1.09 fold enrichment (6-mer frequency, TF over GST control)","1.07 fold enrichment (6-mer frequency, TF over GST control)","1.06 fold enrichment (6-mer frequency, TF over GST control)","1.11 fold enrichment (6-mer frequency, TF over GST control)","1 fold enrichment (6-mer frequency, TF over GST control)","1 fold enrichment (6-mer frequency, TF over GST control)","1.05 fold enrichment (6-mer frequency, TF over GST control)","1.81 fold enrichment (6-mer frequency, TF over GST control)",,,"1.17 fold enrichment (6-mer frequency, TF over GST control)",,"1.3 fold enrichment (6-mer frequency, TF over GST control)",,"1.09 fold enrichment (6-mer frequency, TF over GST control)","1.05 fold enrichment (6-mer frequency, TF over GST control)","1.02 fold enrichment (6-mer frequency, TF over GST control)"
